This is a sample that favours compounds with a hit; in the whole collection about 3.5% have one here.
GPR151 activ: activates the human receptor GPR151. 650,000 tested, 1% active. activation, % at 11.2 µM. PathHunter beta-arrestin GPR151 cells, luminescence; in the data active = activation above about 4.9%;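 note: 0% = median of compound wells and 100% = cells with positive control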
FBW7 act: activators of human E3 ligase FBW7; Q969H0; AlphaScreen FBW7–phospho-cyclin E peptide binding, activator screen; normalized activity (activation), % at 26.1 µM; 650,000 tested, 0.13% active; AID 1259310; in the data active = normalized activity above about 1.9%;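 note: purified mutant Fbw7 with reduced substrate affinity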
Target sequence (Q969H0 whole entry, looked up): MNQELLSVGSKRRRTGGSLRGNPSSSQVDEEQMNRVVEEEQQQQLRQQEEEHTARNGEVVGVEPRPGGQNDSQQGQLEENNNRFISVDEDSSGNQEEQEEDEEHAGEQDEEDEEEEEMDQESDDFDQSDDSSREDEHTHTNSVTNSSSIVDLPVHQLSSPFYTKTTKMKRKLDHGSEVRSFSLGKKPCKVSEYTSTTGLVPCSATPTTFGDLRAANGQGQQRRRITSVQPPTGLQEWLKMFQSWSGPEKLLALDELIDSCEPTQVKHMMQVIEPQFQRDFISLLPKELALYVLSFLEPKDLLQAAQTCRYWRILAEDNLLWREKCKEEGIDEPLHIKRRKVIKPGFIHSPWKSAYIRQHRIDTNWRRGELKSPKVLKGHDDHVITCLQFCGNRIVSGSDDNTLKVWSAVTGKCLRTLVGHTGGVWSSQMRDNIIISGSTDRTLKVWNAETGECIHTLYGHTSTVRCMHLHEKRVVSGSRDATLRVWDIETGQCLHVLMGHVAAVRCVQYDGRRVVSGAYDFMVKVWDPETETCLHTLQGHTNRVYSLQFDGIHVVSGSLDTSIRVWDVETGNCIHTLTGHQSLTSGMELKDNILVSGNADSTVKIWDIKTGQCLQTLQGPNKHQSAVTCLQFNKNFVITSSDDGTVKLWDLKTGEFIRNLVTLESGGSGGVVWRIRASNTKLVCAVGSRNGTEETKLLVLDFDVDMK
TEAD-YAP block: TEAD-YAP interaction inhibition. HEK-TIYL cells, TEAD-Gal4/YAP UAS-luciferase luminescence. inhibition, % at 9.12 µM. 640,000 tested, 1.4% active; in the data active = inhibition above about 32%;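 note: 0% = median of test compound wells and 100% = reference inhibitor wells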
MITF inh: human MITF inhibition, primary screen. AlphaScreen MITF homodimerization, bead proximity signal. inhibition, % at 2.6 µM. 650,000 tested, 0.91% active; in the data active = inhibition above about 50%;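 note: 0% = vehicle wells with protein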
Active calls of the source: *.

N#C/C(=C\c1ccc(Br)cc1)C(=O)Nc1ccc([N+](=O)[O-])cc1 was read as GPR151 activ 0, FBW7 act 0, TEAD-YAP block -6 and MITF inh 15.
Screening COc1ccccc1N1CCN(c2ncc(C(=O)Nc3cc(OC)c(OC)c(OC)c3)c3ccccc23)CC1 returned GPR151 activ -1, FBW7 act 0, TEAD-YAP block 56* and MITF inh 8.
`CC(C)(C)c1ccc(/C=N\NC(=O)c2ccccn2)cc1` gave GPR151 activ -3, FBW7 act 0, TEAD-YAP block 35* and MITF inh -15.
Screening COc1cc(-c2cn[nH]c2)cc2c(=O)[nH]c(C(N)c3cccc(Cl)c3)nc12 (stereo not given) returned GPR151 activ 3, FBW7 act 0, TEAD-YAP block 49* and MITF inh 13.
For O=C(O)COc1ccc(/C=C/c2nc3ccccc3s2)cc1 the results were GPR151 activ -8, FBW7 act 0, TEAD-YAP block 72* and MITF inh -3.
COc1ccc(/C=C2/SC(=N)N(c3cc(C)ccc3C)C2=O)cc1 was read as GPR151 activ 2, FBW7 act 0, TEAD-YAP block 38* and MITF inh 8.
For COc1ccc(C2CC(=O)C3=C(C2)NC(C)=C(C(=O)OC(C)C)C3c2cccc(C)c2)cc1OC (stereo not given) the results were GPR151 activ -1, FBW7 act 0, TEAD-YAP block 52* and MITF inh 4.
For COc1ccc(-c2noc(-c3ccco3)n2)cc1 the results were GPR151 activ -10, FBW7 act 0, TEAD-YAP block 60* and MITF inh -10.
`NNC(=O)C[n+]1nc(-c2ccccc2)n[nH]1` gave GPR151 activ 1, FBW7 act 0, TEAD-YAP block 4 and MITF inh -5.
O=[N+]([O-])c1cccc(S(=O)(=O)NCCc2cn3ccsc3n2)c1 was read as GPR151 activ 1, FBW7 act 6.2*, TEAD-YAP block -4 and MITF inh 8.
Cn1c(=O)c2c(SCC(=O)NCC3CCCO3)nc(C3CCCCC3)nc2n(C)c1=O (stereo not given) was read as GPR151 activ 1, FBW7 act 0, TEAD-YAP block 3 and MITF inh -2.
Screening CC1CCCCN1C(=O)Cn1nc2n(C)c3ccccc3n2c1=O (stereo not given) returned GPR151 activ 2, FBW7 act 0, TEAD-YAP block 13 and MITF inh -10.
`CCOCCCn1c(SCC(=O)N2CCCCCC2)nc2ccccc2c1=O` gave GPR151 activ 0, FBW7 act 0, TEAD-YAP block -1 and MITF inh 5.
Screening Cc1ccc(NC(=O)C(C)N2Cc3ccccc3C2=O)cc1F (stereo not given) returned GPR151 activ 2, FBW7 act 0, TEAD-YAP block 1 and MITF inh 14.
COc1cc2nc(-c3cccc(N)c3)nc(Nc3cc(OC)c(OC)c(OC)c3)c2cc1OC was read as GPR151 activ 0, FBW7 act 0, TEAD-YAP block 12 and MITF inh 12.
Screening COc1ccc(CCN2CCC(NCC3CC3)CC2)cc1 returned GPR151 activ 0, FBW7 act 0, TEAD-YAP block 8 and MITF inh -5.
For CC(=O)c1cc2c(cc1NS(=O)(=O)c1ccc(C(C)(C)C)cc1)OCO2 the results were GPR151 activ 0, FBW7 act 0, TEAD-YAP block -4 and MITF inh 4.
`O=[N+]([O-])c1cccc(C(Nc2nccs2)c2ccc3cccnc3c2O)c1` (stereo not given) gave GPR151 activ -1, FBW7 act 0, TEAD-YAP block 38* and MITF inh 37.
Screening Cc1ccn2cc(-c3ccc(Cl)cc3)nc2c1 returned GPR151 activ -9, FBW7 act 1, TEAD-YAP block 78* and MITF inh 18.
Screening O=C(/C=C/c1cccs1)c1ccc(N2CCOCC2)cc1 returned GPR151 activ -5, FBW7 act 0, TEAD-YAP block 58* and MITF inh 22.
`CNC(=O)c1ccccc1Nc1cc(NC(=O)Cc2cccs2)ncc1C(F)(F)F` gave GPR151 activ -1, FBW7 act 0, TEAD-YAP block 74* and MITF inh 8.
COc1ccc(-c2coc3cc(OC)ccc3c2=O)cc1 was read as GPR151 activ -1, FBW7 act 0, TEAD-YAP block 9 and MITF inh -2.
`CCOc1ccc(-n2nc(C(=O)N3CCC4(CC3)OCCO4)c3ccccc3c2=O)cc1` gave GPR151 activ -1, FBW7 act 0, TEAD-YAP block 11 and MITF inh 3.
O=C(Nc1cnc2ccccc2c1)c1ccc(Cl)cc1Cl was read as GPR151 activ -4, FBW7 act 0, TEAD-YAP block 66* and MITF inh 10.
`CCOC(=O)c1c(C)[nH]c(C(=O)N/N=C\c2ccccc2O)c1C` gave GPR151 activ 0, FBW7 act 0, TEAD-YAP block 35* and MITF inh -1.
`FC(F)(F)C(Oc1nc(NCc2ccccc2)nc(OC(C(F)(F)F)C(F)(F)F)n1)C(F)(F)F` gave GPR151 activ 2, FBW7 act 0, TEAD-YAP block 9 and MITF inh -9.
Screening Cc1cccc(NC(=O)c2ccc(=O)n(Cc3ccccc3C)c2)c1 returned GPR151 activ -1, FBW7 act 1, TEAD-YAP block 8 and MITF inh 15.
`COC(=O)Cn1cc(/C=C2/NC(=O)N(c3cccc(Cl)c3)C2=O)c2ccccc21` gave GPR151 activ 2, FBW7 act 0, TEAD-YAP block 2 and MITF inh -3.
`Cc1ccc(S(=O)(=O)Nc2ccc(O)cc2Cl)cc1` gave GPR151 activ -1, FBW7 act 0, TEAD-YAP block -6 and MITF inh -9.
Screening CCCCOC(=O)c1cccc(NC(=O)c2ccc(C(C)(C)C)cc2)c1 returned GPR151 activ 1, FBW7 act 0, TEAD-YAP block 52* and MITF inh -7.
COc1cc(/C=N/O)ccc1OCc1cccc(C(=O)O)c1 was read as GPR151 activ -9, FBW7 act 0, TEAD-YAP block 94* and MITF inh 0.
CCc1ccccc1NC(=O)C(=O)N/N=C/c1c(F)cccc1Cl was read as GPR151 activ 0, FBW7 act 0, TEAD-YAP block 0 and MITF inh -18.
Screening COc1ccc(CCNc2nc(-c3cccc(N)c3)ncc2C)cc1 returned GPR151 activ 0, FBW7 act 0, TEAD-YAP block 44* and MITF inh 1.
Screening Cc1nc(NCCCN2CCOCC2)c2c3c(sc2n1)CCC3 returned GPR151 activ 0, FBW7 act 0, TEAD-YAP block 9 and MITF inh 9.
For COc1cccc(C=O)c1OC(=O)c1ccc2ccccc2c1 the results were GPR151 activ 1, FBW7 act 1, TEAD-YAP block -17 and MITF inh 19.
Screening Cc1cc(C)n(CC(O)COc2ccc(C(=O)c3ccccc3)cc2)n1 (stereo not given) returned GPR151 activ 0, FBW7 act 0, TEAD-YAP block -21 and MITF inh 16.
For NC(=O)c1c(NC(=O)C2CC2c2ccccc2)sc2c1CCCC2 (stereo not given) the results were GPR151 activ 1, FBW7 act 0, TEAD-YAP block -19 and MITF inh 3.

Screens (PubChem BioAssay)
